Anthrax LF prot: anthrax lethal factor protease inhibition; P15917; hit rate 0.12% among 360,000; AID 588501; inhibition, % at 10 µM; multiplex microsphere protease cleavage assay, LF; also: plate controls were buffer without enzyme for full effect and enzyme alone for no effect
Target sequence (P15917 whole entry, looked up): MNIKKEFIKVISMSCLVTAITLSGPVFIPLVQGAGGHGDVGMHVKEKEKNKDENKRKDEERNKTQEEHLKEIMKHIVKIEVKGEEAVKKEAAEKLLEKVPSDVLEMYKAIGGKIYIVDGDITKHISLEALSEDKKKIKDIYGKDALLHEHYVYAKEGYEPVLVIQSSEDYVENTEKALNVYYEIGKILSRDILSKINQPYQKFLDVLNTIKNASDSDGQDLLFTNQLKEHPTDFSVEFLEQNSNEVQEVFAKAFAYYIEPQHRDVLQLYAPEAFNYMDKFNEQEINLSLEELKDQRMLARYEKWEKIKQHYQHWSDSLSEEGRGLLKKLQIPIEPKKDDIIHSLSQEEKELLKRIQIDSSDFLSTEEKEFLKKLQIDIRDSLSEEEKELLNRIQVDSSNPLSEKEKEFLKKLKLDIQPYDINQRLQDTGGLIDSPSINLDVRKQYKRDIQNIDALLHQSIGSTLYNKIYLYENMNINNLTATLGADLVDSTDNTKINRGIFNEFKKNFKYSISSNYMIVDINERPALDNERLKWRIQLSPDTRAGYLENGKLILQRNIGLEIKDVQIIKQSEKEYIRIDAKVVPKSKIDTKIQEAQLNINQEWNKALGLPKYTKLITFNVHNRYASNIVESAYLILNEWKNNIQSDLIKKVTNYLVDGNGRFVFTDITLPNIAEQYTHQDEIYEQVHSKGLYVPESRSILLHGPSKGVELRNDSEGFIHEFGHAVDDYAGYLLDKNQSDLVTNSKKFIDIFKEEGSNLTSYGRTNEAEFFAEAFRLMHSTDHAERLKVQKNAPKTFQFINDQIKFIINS
BoNT F protease: blocks Botulinum neurotoxin F light chain protease. Multiplex microsphere protease cleavage assay, flow cytometry. inhibition, % at 10 µM. hit rate 0.22% among 360,000. AID 588497; in the data active = inhibition above about 35%, passing the limit was not always enough; inconclusive = no clear call, values can overlap the other calls; also: plate controls were buffer without enzyme for full effect and enzyme alone for no effect
BoNT A protease: inhibitors of Botulinum neurotoxin A light chain protease; multiplex microsphere protease substrate cleavage, flow cytometry; inhibition, % at 10 µM; hit rate 0.17% among 360,000; AID 588499; also: plate controls were buffer without enzyme for full effect and enzyme alone for no effect
Bead autofluor: counter-screen for toxin protease inhibitors: compound fluorescence | hit rate 3.1% among 360,000 | compound autofluorescence counterscreen, microsphere flow cytometry; hits give high values | fluorescence intensity (concentration not given with the values); in the data active = fluorescence intensity above about 16000; inconclusive = no clear call, values can overlap the other calls
Starred values were filed as active, the others as inactive; ? = inconclusive. An excerpt weighted towards active compounds, which were near 3.5% of everything screened. Rule as the data show it, unless noted: active = inhibition above about 30%; inconclusive = no clear call, values can overlap the other calls; inactive = below that.

SMILES	Anthrax LF prot	BoNT F protease	BoNT A protease	Bead autofluor
CSc1nsc(SCC(=O)Nc2cccc(C(C)=O)c2)n1	0.2	2.5	2.4	21617*
COC(=O)CSc1cc(C)nc(NC(C)=O)n1	-10.1	0.7	-0.4	6056
CC(C)Oc1cccc(NC(=O)c2cccn(Cc3ccc4c(c3)OC(F)(F)O4)c2=O)c1	-7.5	-7.2	-1.2	10002
O=C(O)c1cnc2ccc(Cl)cc2n1	-3.5	2.7	-0.2	3078
COc1ccc(NC(=O)c2cc(-c3cccc(OC)c3)on2)cc1	3.5	-14.2	0.0	6077
Cc1ccc(/C=C2\SC(=O)N(CCNC(=O)C3CSC4(C)CCC(=O)N34)C2=O)cc1 (centres undefined)	4.0	13.2	-0.8	5168
COc1ccccc1NC(=S)NC(=O)c1c(-c2ccccc2Cl)noc1C	-0.8	-6.6	-0.1	2747
Cc1ccccc1Cn1cnc2c([N+](=O)[O-])c(C)c(C)cc21	-0.2	1.6	0.7	21365*
CCn1c(SCC(=O)Nc2nccs2)nnc1-c1cc2cccc(OC)c2o1	8.0	5.2	-0.6	8503
O=C(Nc1ccccc1)c1ccc(OC(=O)c2cc3ccccc3o2)cc1	2.2	3.9	1.7	21900*
CSc1nc(C)cc(SCC(=O)Nc2ccccc2)n1	1.1	-2.8	-1.2	23915*
CCOC(=O)c1ccc(N2N=C(C)/C(=C/C=C/c3ccco3)C2=O)cc1	-4.9	-6.2	?	22790*
COc1ccc(NC(=O)CNc2cccc(C#N)c2)cc1Cl	0.8	?	1.1	4100
Cc1cc(=O)oc(C)c1C(=O)NCc1ccccn1	-1.3	-1.1	-2.2	20680*
Cc1ccc(Sc2ccc([N+](=O)[O-])cc2[N+](=O)[O-])nc1	-2.1	-2.3	-0.8	2531
COc1ccccc1N1CCN(S(=O)(=O)c2ccc(NC(C)=O)cc2)CC1	-7.3	-1.5	-2.1	4431
O=C(Nc1cccc(F)c1)c1cccc(S(=O)(=O)N2CCOCC2)c1	-6.1	-2.9	-2.0	24090*
CC(=O)NC(c1ccc(F)c(F)c1)c1nc(-c2cccs2)cs1 (centres undefined)	-5.7	-7.2	1.2	2871
Cc1cc2nnc(SCC(=O)N3C(C)CCCC3C)n2c(N)n1 (centres undefined)	-7.4	-1.5	?	22651*
CCc1ccc(/C=N/NC(=O)Cc2ccc(OC)c(OC)c2)s1	2.3	-9.2	-0.9	6352
Cc1cc(F)ccc1S(=O)(=O)NCC(c1cccnc1)N1CCc2ccccc21 (centres undefined)	-4.5	-6.7	-0.9	6425
Cc1ccc(SCc2nc3ccccc3[nH]2)cc1	2.6	2.8	4.2	20672*
O=C(Nc1ccc2c(c1)OCCO2)c1cc2sccc2n1Cc1ccccc1	1.4	13.5	0.9	3781
Cc1ccc(C(=S)NCS(=O)(=O)c2ccc(C)cc2)cc1	-1.7	-4.3	-1.7	23970*
COC(=O)C(C)N(C(=O)c1ccc(Cl)cc1)c1c(C)cccc1C (centres undefined)	-1.6	-5.5	-1.5	21162*
SMILES	Anthrax LF prot	BoNT F protease	BoNT A protease	Bead autofluor
Cc1occc1C(=O)NCCc1ccc(Cl)cc1	-5.4	-2.5	-1.5	20471*
Cc1c(C(=O)N2CCN(S(C)(=O)=O)CC2)oc2ccccc12	0.7	-0.2	0.5	20670*
Cc1ccsc1CNn1cnnc1SCc1ccc(Cl)cc1	0.1	-7.3	-3.5	23748*
CC(C)N(Cc1nccn1C)C(=O)CC1C(=O)NCCN1Cc1ccc(F)c(F)c1 (centres undefined)	0.4	3.5	2.9	3764
COc1ccccc1N1CCN(C(c2cccs2)C(C)NS(=O)(=O)c2ccccc2)CC1 (centres undefined)	-1.6	-9.6	-0.7	4879
O=C1c2cccc3c([N+](=O)[O-])ccc(c23)C(=O)N1c1nccs1	-1.6	-0.8	0.3	23502*
O=C(CSc1nnc2scc(-c3ccccc3)n12)NCC1CCCO1 (centres undefined)	0.7	-3.5	-1.5	21160*
Clc1ncccc1-c1nc2ccccc2n1Cc1ccccc1	2.9	3.1	?	20310*
Cc1csc(=O)n1CC(=O)OCC(=O)Nc1ccc(F)c(F)c1	3.4	-6.6	-1.5	6689
O=C(CNc1ccc2ccccc2c1)N/N=C/c1cc2ccccc2nc1Cl	-2.7	-3.2	2.4	8766
CCCCCC(=O)N/N=C/c1cccs1	-2.4	0.9	-0.2	22461*
Cc1ccc(C(=O)Nc2ccc(NC(=O)c3ccccc3Cl)c(C)c2)cc1	2.1	6.4	-0.4	3920
CCOC(=O)c1nnc(-c2ccccc2)nc1NCc1ccccc1	0.3	-0.3	-1.3	24408*
O=C(O)c1ccc(NS(=O)(=O)/C=C/c2ccccc2)cc1O	0.8	3.9	5.4	21416*
C=CCn1c(CNC(=O)c2cccs2)nnc1SCC(=O)Nc1ccc(C(=O)O)cc1	-4.8	-0.5	?	19549*
COc1cc([N+](=O)[O-])ccc1NC(=O)Nn1cnnc1	0.6	-2.3	-2.4	4701
O=C(Nc1ccon1)c1cc2c(s1)CCCCCC2	-0.8	-3.9	?	16721*
CCN1/C(=C/c2ccc3cccc(C)c3[n+]2CC)Sc2ccccc21	18.3	-18.2	79.4*	8752
C=CCn1c(Cc2cccs2)nnc1SCC(=O)c1ccc2ccccc2c1	-1.4	-0.1	?	23327*
CC1(C(=O)NCC2CC2)CCN1C(=O)C1(c2ccccc2)CC1 (centres undefined)	-4.2	5.9	0.2	3753
NNC(=O)c1cc2c(ccc3ccccc32)o1	-7.5	-1.3	-0.4	3213
Cc1ccc(-c2cc(-c3ccco3)c3c(N)c(C(=O)NN)oc3n2)cc1	-11.3	-22.4	-0.1	4125
O=C(c1cccc(S(=O)(=O)N2CCCCCC2)c1)N1CCN(c2ccccc2)CC1	-2.3	-4.4	-1.0	4203
Cc1nc2ccc(NC(=O)Cc3c(F)cccc3Cl)cc2s1	1.9	4.4	-0.2	3696
Cc1ccc(N2CCC3CC2c2cc(-c4ccc(C(F)(F)F)cc4)ccc23)cc1 (centres undefined)	-3.7	-7.6	-0.7	3785
SMILES	Anthrax LF prot	BoNT F protease	BoNT A protease	Bead autofluor
CN(CC(=O)Nc1ccc(C#N)cc1)Cc1ccc(Cl)cc1Cl	-0.9	-1.0	-0.9	22298*
O=S(=O)(Cc1ccccc1)Nn1cnnc1	0.4	-0.7	-0.5	22495*
CNC(=O)NC1CCCCc2sccc21 (centres undefined)	-2.0	-3.4	-0.1	16866*
Cc1onc(-c2ccccc2)c1C(=O)Nc1nc(-c2cc(F)ccc2F)cs1	-2.6	-0.8	-0.1	20225*
COc1ccc(NC(=O)CCC(=O)OCc2ccc(C(=O)Oc3ccc(Cl)cc3)cc2)cc1	-1.6	-0.9	-0.2	19988*
CSc1nnc(NC(=O)c2cc(=O)c3cc(C)cc(C)c3o2)s1	-5.4	?	-2.9	3472
COc1ccc(-c2cc(C(=O)Nc3cccc(C(C)=O)c3)no2)cc1	2.3	1.2	0.8	19306*
Nc1nc2ccccc2n1S(=O)(=O)c1ccc(Cl)cc1	5.0	2.8	0.0	2903
CCCCOCCCNS(=O)(=O)c1ccccc1	-3.0	-24.8	-1.3	7983

Bioassay records: PubChem, NMMLSC
